Test results from PubChem BioAssay AID1159506 (National Center for Advancing Translational Sciences (NCATS), 2015).
Whole data set: some 59,000 sequences, median the read-out near -0.00055, cut for the lowest 2% near -2. The entries come from a sample that favours the lowest values as a whole.

Experiment: Identification of proteins required for the processing of the EWS-FLI1 nascent transcript;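 further: robust z of luciferase light less the median z of siRNAs with the same seed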
Conditions: TC32 Ewing sarcoma NR0B1-luc vs CMV-luc (EWS-FLI1 target promoter against control promoter), 48 h; screened at 20 nM (by protocol)
How it was run: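 TC32 Ewing sarcoma cells carrying NR0B1-promoter or CMV-promoter luciferase reporters were reverse-transfected with single siRNAs at 20 nM, three per gene genome-wide. Luminescence was read after 48 h and normalized to non-targeting controls.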

In order of rising seed-corrected z-score:
1. UGGAGUAUGAGUCCCAUUC against MTPAP  -15.6
2. UUGUAAUCAAAGUAGUAGC against PSMD8  -5.85
3. AAAACGAUCAAAAUCUGUC against RPL14P1  -3.16
4. UUCUUUAUGCACAACUCCC against MYO1C  -2.91
5. UACAGUAGCACUGCCCUGU against LAMA5  -2.69
6. AAAGUUACUCUUCCAAACC against POC1A  -2.67
7. UCAGUUUCCUCGCCGACUC against SH3BP5L  -2.66
8. AUAAGACUGACCUUGGUUG against TFCP2L1  -2.59
9. UGCAGGUUCAGCUUGUCUG against LGALS2  -2.58
10. AAAUCUGCACUCUUGGUCA against RGS11  -2.54
11. UAGUUGAGAAGGUCGAAGU against SF3B5  -2.5
12. UUUGUUUCGCUGGUCUUUG against RYBP  -2.49
13. UCCAGUUGUUCAAUCAUGG against CNTROB  -2.47
14. AUGGUAGACACCUUAGUUC against RPL7P23  -2.39
15. UCGAUGUAGAGGAUGCUGA against GDF7  -2.35
16. ACAGGGACUUGAACUGGGC against IFNL3  -2.31
17. AGCUUGUACAGUGUUAUCC against PTPN4  -2.22
18. UCAGGUGCUCCAAGUACUG against TMEM201  -2.21
19. UGUGGACAAGGUCUAGGGC against LOC401317  -2.18
20. UCUCCUUUUAGCAUGAUCC against SNRPE  -2.15
21. AUGGGUCUCAUGCUCCUCU against TMEM74B  -2.13
22. AUCUUGGUGAUUUCGCGGC against NDN  -2.11
23. UUAGUUGCUGACUUUCUCC against TRAPPC9  -2.06
24. UGCUUCAACAAAUCGGGCC against C7orf57  -2.05
25. UUGGGUGUCAGCAGUACUG against PRRC2A  -2.05
26. AGAUGUGAUAGUGCUCUGG against TMEM52B  -2.02
27. UCAGUAGCAACUGCCCUUU against MGAT4EP  -2.02
28. AAUCGCAUUGUUCAUGUCC against OR6K3  -1.67
29. UUCAGCAUCACGAACAUCC against SRSF10  -1.61
30. AAUUGUCCAACAUCAACGA against METTL2A  -1.52
31. UUCGUUAUCAAUGCAGUAG against TUBB4B  -1.5
32. UACAGUACAAGUAUGAGCU against CYB561D2  -1.33
33. CAGAUUCUGACGCUUUGUG against LIMD1-AS1  -1.25
34. UUACGUAAUCCAGGGAUCG against LANCL2  -1.2
35. UCCUUGCAAAUCUCCGACC against LTBP3  -1.01
36. UACUGAGGACCUUUCGUUC against SPATA21  -0.926
37. UGUCUCUCAGGCAACAGGC against PROP1  -0.922
38. UCUAGGAGCAGCGCAACUG against ANKRD29  -0.882
39. UCAGGUAUCUGAGAAUCUC against APOBEC3B  -0.83
40. UUCAUCUCCACAAUCACCG against MAG  -0.753
41. UUCUUUCUCACGGUCACUC against LOC728445  -0.746
42. UGCUUAACCACAGAAGCUG against ADSL  -0.731
43. UGGUAUUCAAAAUAGUCGC against TLK1  -0.673
44. UAAUCAUCCCGACCAACGC against P2RY10  -0.625
45. UGAGGUACUCGCUUUCCUG against TCTE1  -0.587
46. UCUGCACUUGUCAAUAUCC against MED10  -0.53
47. UUCAUUAUCAUCUAGGUGG against ACTR5  -0.49
48. AAUGAGACGACGGAUGAAC against C19orf25  -0.471
49. UGAGGUUAGAGCACUGCAC against CCDC87  -0.47
50. UUCUGCUUCCGGUAAAUGC against SH3TC1  -0.467
51. UUGAGUCCAAUGUCCACUC against TBC1D9B  -0.454
52. UCCUCGAAAAUCUCAAAGC against MYO1B  -0.441
53. UUGGUUCCAUUGUAGGUCU against TSPAN3  -0.422
54. UGUUGUACCACUGUCAGAG against PPM1G  -0.406
55. UGAUUGCAGAUGAUGAUCC against VHLL  -0.39
56. AGAAGAUGAAUCACAGAGC against BAGE4  -0.377
57. UGUAGUACACUCUUGUUCU against GOLGA8G  -0.318
58. UUUGAUUUGGUUGUGACCC against ZYX  -0.301
59. UUCAAGUUUGUUCUCAGAC against GOLGA6L7P  -0.298
60. UUCUUUUUGUCCAAACUCU against SLC25A25  -0.247
61. AUAUUUCAUAUAGGCGAUG against PLA2G10  -0.215
62. UUAUGUCUCAUGAGUCGGU against ZNF548  -0.149
63. AAACCUAUUAACUUCAAGC against CHKA  -0.134
64. UUGAUUUUCUCCUCCAUCC against JAKMIP1  -0.126
65. UCUUGGUCCUCUGGCAGUC against TMEM116  -0.118
66. UCGUUUACCAAACAGUUUC against BTK  -0.0928
67. UAGGUCGAAAGAACUCAGC against PEX3  -0.0828
68. AAUUCACAUGUUGUAAUCC against STRADBP1  -0.053
69. UCUGUUUGAUGUUAGGUUG against PACS1  -0.0479
70. UUACUUUUAGUUCAUACAG against SOX1  -0.0466
71. UUACUGACAGUAUUUCACU against C10orf67  -0.0381
72. AGUAUAUCACACUUGAUCC against COL4A4  -0.00727
73. AUCGAUUCCAUUUCAAGGC against SERHL  0.0431
74. UAAGAAAUGACGUGUGCUG against PTGDR2  0.0522
75. UUUAUAUCCAUAUCCUUUC against PPIC  0.0569
76. UAAAUUUGCAUGAAGGUGU against TMEM179  0.108
77. UAUGGAGAGAGAAUAACUG against SDHC  0.151
78. AACCGAAGGAGAUUCCUGG against C8orf49  0.161
79. UUCUUUCGCAUUGCAAUGC against CMC2  0.187
80. UUUUAUUCGAAAUUCUGCA against ITGB1BP1  0.195
81. UUGCUGAACGCGAUGAUCU against PRDX2  0.201
82. ACAUUGGUACCUGUCAUCC against GLYCTK  0.203
83. AAGCCGAAAAUUGAUCUGC against GLDC  0.214
84. UCCACGUCAAAUUUAUCCC against SPAG1  0.232
85. AAGGUAAACGAUUAAAUUG against LAMTOR3  0.248
86. AAAGUUACGCACCCAAUUG against GBA  0.249
87. AUCAGUACUAAAAUAUCGG against ATG2B  0.25
88. UAAGUUCUUAGAGUUUUGG against TP53TG3  0.271
89. UUCUUUAACUUUAUGCUCC against RAI2  0.273
90. AAGGUAAACAUGUUCUCGC against TARSL2  0.287
91. UUCUAGAUAAUAACUCUCC against CCDC47  0.297
92. UCUUAUGUAAUUGUUCCUC against KANSL1  0.324
93. UUCUCGAUUAAGAAGUUUC against C18orf21  0.33
94. AAAGUUGAGGGUAGCACUC against AP5B1  0.334
95. AGCAGCAUCAUUCUCAUGU against LOXL4  0.376
96. UUUGUUCUGGAUGCCCUGC against WARSP1  0.407
97. UAUUCUAUUGGGUCACUGG against DYDC2  0.409
98. UCACUAAUAGGAUCUUCGC against RAB3GAP1  0.413
99. UCUGAUGUAAUUUCCAGUU against AARD  0.424
100. UAUUUGAAGCUCCAGGGUG against FBXL15  0.429
101. UUAGAUACAGGUAUGAACA against OR4C45  0.478
102. UUAGAAAUGCAAAUAAACU against TMSB15A  0.478
103. UUAAUGAAUCUACAGUCCG against OTOR  0.51
104. UGAGGACAAAGAAUCUUCC against MRPS18B  0.518
105. AUUCGAAUUAGGUAUUGGG against MAK16  0.538
106. AAACCGAUAAGAACUGAGA against TMEM41A  0.54
107. AAAUAAAACGUACAAAUAC against SCRT1  0.713
108. AAGGAAAUUAGGAUAAUAG against FAM217B  0.732
109. UUCGGUAAGACAUCAGUGG against STAG2  0.75
110. UAACAUAAUUAUAACCUCC against ZNF716  0.757
111. AUAGAUACUGGGAGGUUUG against UBE2J2  0.783
112. UAUGUGAUUCUGGUGCUUG against LEMD1  0.794
113. UUAGUUCCCAAGUACUAUC against CHD9  0.856
114. UGACUGUCUUGCGUAUUUC against TTC21A  0.856
115. UAUCAUAUUUAAGAGACUG against TSSC1  0.912
116. UUCAGCACCACGCAGUUGC against C12orf65  0.924
117. UAGUGUAAUUGGUCUAACC against POGZ  0.928
118. AUAGUUGACAUUCCGAACC against CDK5RAP3  0.941
119. UUAGAGUUUGCGAAGCAGG against PSG11  0.96
120. UGGAUAGCGGUCCUCAUCC against IL17C  1
121. UUUGUUCCAAGGCAUUCAC against CCDC129  1.07
122. UAUCCUGUAAGUUGUGGGC against TEX28  1.15
123. UUUCCUAUUCACAAGAGCG against FHIT  1.2
124. UAUUGACCACAAUCGAGGC against PIGX  1.23
125. AAGUGAAUAGAAAACAUCC against SUN5  1.29
126. UCUUUGCUAGGUAAAAAGC against PRUNE  1.32
127. AAAAUAUAGAUAUCUAUGC against GADD45B  1.35
128. UUCUCAUCGAGCCUGAAGU against FAM187B  1.36
129. AAGGUUUUCCGAGUAACUC against LYZL6  1.38
130. UACUGAACACUGGAAAUUC against FGFBP2  1.53
131. UAGGUCAGAAGCAACCUGC against C10orf111  2.42
132. AAGCGGGAUGAAGAAAUCC against GSX2  3.22
